# High-throughput results: PubChem BioAssay, National Center for Advancing Translational Sciences (NCATS)
# Compounds with a hit are over-represented: about 19% of the library has one in this group of screens.
# IL1B secr inh: inflammasome signaling inhibition, IL-1 beta readout; actives 4.7% (n = 360,000); THP-1 LPS/ATP IL-1B secretion, AlphaLISA, 16 h; stronger effect = lower value; activity change, % at 57.5 µM; in the data active means activity change below about -50%; inconclusive means mostly about -30% to -49%
#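 THP-1 cells pretreated 1 hr with compounds (up to 57.5 uM final), then stimulated with LPS (250 ng/mL final) plus ATP (1.25 mM final); secreted IL-1B measured by AlphaLISA after 16 hr, decreased signal indicating inhibition.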
# DT40 TDP1 no CPT: qHTS for Inhibitors of human tyrosyl-DNA phosphodiesterase 1 (TDP1): qHTS in cells in absence of CPT | DT40 Tdp1-/- hTDP1 cells, no CPT, ATP luminescence, 48 h | Potency, µM (top dose mostly 46.2 µM), usual class: inhibitors | AID 686978, 2013 | actives 15% (n = 420,000); further: nearly all actives have a fitted effect of over 55% in size
#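 Growth of hTDP1-complemented DT40 Tdp1-knockout cells is measured by ATP luminescence after at least 48 hr compound exposure at 37 °C, with DMSO substituting for the 20 nM CPT used in the parallel screen.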
# HT1080 IDH1KD tx: kills HT-1080 cells with IDH1 knockdown | Potency, µM (titrated, usually from 46.1 µM), most hits filed as cytotoxic | actives 2% (n = 360,000) | HT-1080 IDH1 knockdown viability, ATP luminescence, 48 h | AID 686971
#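 Cytotoxicity counter-line: IDH1KD HT-1080, 48 h, CellTiter-Glo. Curves classed by r2, magnitude and activity.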
# HT1080-NT tox: kills 2HG-producing HT-1080-NT fibrosarcoma cells; HT-1080-NT fibrosarcoma viability, CellTiter-Glo ATP luminescence, 48 h; actives 1.6% (n = 360,000); AID 686970; Potency, µM (series often up to 46.1 µM), most hits filed as cytotoxic;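 further: NT is the 2HG producing partner of a matched IDH1 knockdown line; nearly all actives have a fitted effect of over 55% in size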
#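 Luminescent CellTiter-Glo readout after 48 hours of compound exposure at 37 degrees C defined viability of HT-1080-NT cells. Activity was normalized to DMSO wells and cell-free media wells; concentration-response curves were fitted and assigned curve classes.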
# TDP1 cell CPT: DT40-hTDP1 cell growth loss with CPT. chicken DT40 Tdp1-/-;hTDP1 cells + 20 nM CPT, ATP luminescence, 48 h. Potency, µM (top dose mostly 46.2 µM), actives largely listed as inhibitors. actives 12% (n = 420,000); further: nearly all actives have a fitted effect of over 55% in size
#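 Chicken DT40 Tdp1-/- cells stably complemented with human TDP1 were seeded at 400 cells/well in medium containing 20 nM camptothecin, exposed to pin-transferred compounds, and grown at 37 °C for at least 48 hr. Viability was read as ATP luminescence.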
# Numbers stand for hits; i = inactive; ? = inconclusive; nt = not tested or not shown; [ ] = another dose, or the depositor's remark. Unless noted, the call rests on the fitted dose curve; in most records, active means well fitted curve in the direction sought with a large enough effect; inconclusive means small, poorly fitted or top-dose-only effect, or another doubt; inactive means no such curve, though single readings can be large; an effect the other way counts as inactive or inconclusive.
SMILES,IL1B secr inh,DT40 TDP1 no CPT,HT1080 IDH1KD tx,HT1080-NT tox,TDP1 cell CPT
COc1cc(CN2CCN(Cc3ccc(C)cc3)C(CCO)C2)cc(OC)c1O (configuration not stated),i,?,i,i,20.6µM
C=C[C@@H]1c2ccccc2N(S(=O)(=O)c2ccc(C)cc2)[C@H](c2ccc(OC(C)=O)cc2)C1(C#N)C#N,i,16µM,?,?,16µM
C=CCNC(=O)/C(C#N)=C/c1ccccc1OCc1ccc(C(=O)OC)cc1,i,7.3µM,?,?,2.9µM
CC(C)(C)OC(=O)NCc1ccc(NC(=O)c2nc[nH]c2C(=O)N[C@@H](Cc2ccccc2)C(=O)OC(C)(C)C)cc1,?,12µM,i,i,15µM
CC1CCN(C(=O)Nc2ccc3nsnc3c2)CC1,i,i,i,i,i
CN(c1ccc(C(=O)Nc2cccc(O)c2)cc1)S(=O)(=O)c1ccccc1,i,?,i,i,?
CCCn1c(C2CC(=O)N(c3cc(OC)ccc3OC)C2)nc2ccccc21 (configuration not stated),i,?,i,i,21µM
CCN(C(=O)CSc1nnc(-c2cccc(Cl)c2)n1N)c1c(N)n(Cc2ccccc2)c(=O)[nH]c1=O,i,i,i,i,i
O=C(/C=C/c1ccc(Cl)cc1Cl)NC(=S)Nc1ccc(CN2CCOCC2)cc1,i,13µM,i,i,16.4µM
O=S(=O)(O)c1cc(O)c(N=Nc2ccc(O)cc2O)c2ccccc12,i,?,?,?,?
CCN1C(=O)/C(=C/c2nc3ccccc3c(=O)n2-c2ccc(C)cc2)c2ccccc21,nt,18µM,i,i,23µM
O=S(=O)(N1CCCCC1)N1CCN(CC(O)COc2ccc3cc(Br)ccc3c2)CC1 (configuration not stated),-52,11µM,i,i,11µM
CCC(C)[C@H](NC(=O)[C@@H]1Cc2c([nH]c3ccccc23)C2c3ccccc3C(=O)N21)C(=O)NCC1CCCO1 (some centres not stated),i,16.4µM,i,i,?
Cc1ccc(-n2ncc3c(=O)n(CC(=O)N4CCN(c5ccccc5)CC4)cnc32)cc1C,i,?,i,i,i
Cc1ccc(S(=O)(=O)c2cc3c(=O)n4ccccc4nc3n(C3CCCCC3)c2=N)cc1,i,20.6µM,i,i,?
COc1ccc(-c2cc(NC(C)=O)c3ncc(-c4ccccc4)n3c2)cc1OC,i,?,i,?,?
CN1CCN(CC(=O)Nc2cc(N(C)C)nc3ccccc23)CC1,-62,i,i,?,i
CCOc1ccccc1OCC(=O)Nc1ccc(S(=O)(=O)N(C)C)cc1,i,i,i,i,i
CCN(CC)S(=O)(=O)c1ccc(NCCc2ccccn2)nc1,i,i,i,i,i
COc1ccc(CN2CCOc3ccc(C(O)c4cccnc4)cc3C2)c(F)c1 (configuration not stated),nt,?,nt,nt,i[9.04 µM]
CCN(CC)S(=O)(=O)c1cccc(C(=O)N/N=C/c2ccc([N+](=O)[O-])o2)c1,-89,?,18µM,?,21µM
O=C(Cn1cc(SCc2ccc(C(F)(F)F)cc2)c2ccccc21)N1CCCCC1,nt,23µM,nt,nt,?
CC(C)(C)OC(=O)N(Cc1ccccc1)Cc1cccc(OCc2cccc(NC(=O)c3ccccc3)c2)c1,i,23µM,i,i,23µM
COc1ccc(CNC(=O)c2cnn3c(C(F)F)cc(C)nc23)cc1OC,i,?,i,i,?
N#CC(c1ccc(F)cc1)c1ccc(C(=O)c2ccccc2)cc1 (configuration not stated),i,?,i,i,?
SMILES,IL1B secr inh,DT40 TDP1 no CPT,HT1080 IDH1KD tx,HT1080-NT tox,TDP1 cell CPT
Cc1cccc(NC(=O)CSc2nnc3c4ccccc4n(C)c3n2)c1,nt,i,nt,nt,i
Clc1cccc(CN2C3=NCCCN3c3ccccc32)c1,i,?,i,i,?
CN(C(=O)CSc1nc2c(c(=O)[nH]1)CCC2)c1ccccc1,i,i,i,i,i
CCCn1c(NC(=O)c2cccc(S(=O)(=O)N3CCCC3)c2)nc2ccccc21,-92,13µM,?,?,23µM
Fc1ccc(-c2cnc3n2CCCCC3)cc1,i,?,i,i,i
C=CCN(C(=O)c1cccc(N2C(=O)C3CC=CC(C)C3C2=O)c1)c1ccccc1 (configuration not stated),i,4.6µM,i,i,?
COC(=O)c1[nH]c2cc(OC)c(OC)cc2c1NC(=O)c1cccc(OC)c1,?,20.6µM,i,i,?
CCCc1nnc(NC(=O)CCC(=O)N2CCN(Cc3ccc(Cl)cc3)CC2)s1,i,?,i,i,16µM
Cc1ccc(C(=O)NCCCNC(=O)c2ccccc2C)cn1,i,i,i,i,i
COc1ccc(C(=O)NNC(=O)c2cccc(S(=O)(=O)N3CCOCC3)c2)cc1,i,i,i,i,i
COc1ccc(CNC(=O)Nc2cccc(C(F)(F)F)c2)cc1OC,i,9.2µM,i,i,?
CCCc1[nH]nc2c1C(C1CCCCC1)C(C#N)=C(N)O2 (configuration not stated),-94.6,?,i,i,?
CC(=O)Nc1ccc(NC(=O)C(C)OC(=O)c2c(NC(C)=O)sc(C)c2C)cc1 (configuration not stated),i,i,i,i,i
Cc1ccc(CNC(=O)N2CCC(CN3CCC(C)CC3)CC2)cc1,nt,i,nt,nt,i
COc1ccc(F)cc1-c1cc(C(=O)NCc2cc(C(F)(F)F)cc(C(F)(F)F)c2)[nH]n1,i,?,?,i,18.4µM
CC(=O)c1cccc(NC(=O)Cn2ccn3nc(-c4ccccc4)cc3c2=O)c1,nt,i,nt,nt,i
COc1ccc([C@H]2CC(=O)C=C(c3ccc(C(F)(F)F)c(C(F)(F)F)c3)C2)cc1OC,-78,?,i,i,?
CCN1CCN(Cc2c(O)ccc3c2O/C(=C\C=C\c2ccccc2OC)C3=O)CC1,i,18.4µM,?,?,?
COc1ccc(C(=O)N(Cc2sccc2C)C2CCS(=O)(=O)C2)cc1 (configuration not stated),i,i,i,i,i
Cn1cc(Br)c(C(=O)NN2C(=O)C3C4C=CC(C5CC45)C3C2=O)n1 (configuration not stated),i,i,i,i,i
CCn1nc(-c2ccccc2)c(-c2ccccc2)c(C(=O)Nc2ccccc2C#N)c1=O,nt,12µM,nt,nt,18µM
Cc1ccc(C)c(NC(=O)c2cc(-c3cccnc3)nc3ccccc23)c1,i,?,i,i,?
O=C(COC(=O)c1ccccc1OCc1ccccc1Cl)NCC1CCCO1 (configuration not stated),-51,?,i,i,?
O=[N+]([O-])c1ccc(N2CCN(Cc3ccccc3)CC2)nc1,i,?,i,i,?
COc1ccc(NC(=O)C(=O)N2N=C3CCCCC3C2(O)C(F)(F)F)cc1 (configuration not stated),i,i,i,i,i
O=C(C1COc2ccccc2O1)N1CCN(c2nc3c(F)cc(F)cc3s2)CC1 (configuration not stated),i,15µM,i,i,21µM
